# From PubChem BioAssay (Tox21)
# Where “and” joins values, the source holds several entries; their conditions need not be identical. Equal values may be shown once. Inconclusive results are not listed. Entries that show only a call come without a potency. Calls of active or inactive are those of the source. Calls follow the shape of the dose curve; as a rule, active = well fitted cell-killing curve with a large enough effect in the repeat runs; inconclusive = weak or mixed curves; inactive = flat fitted curve, though single readings scatter.
# Test: qHTS RealTime-Glo MT Cell Viability Assay in HepG2 cells - 32 hour (AID 1224877); also: nearly all actives have a fitted effect of over 55% in size
# Conditions: RealTime-Glo luminescence; series mostly up to 76.8 µM
# Excerpt: U.S. Tox21 Program National Center for Advancing Translational Sciences [NCATS] NIH Chemical Genomics Center [NCGC] U.S. Environmental Protection Agency [EPA] National Institutes of Environmental Health Sciences [NIEHS] National Toxicology Program [NTP] U.S. Food and Drug Administration [FDA] Tox21 Assay Overview: Measure of cell viability is critical in the cell-base assay. Analysis of cell viability is necessary for the characterization of cell responses to cytotoxic drugs and environmental stress. A RealTime-Glo MT Cell Viability Assay to monitor cell viability in real time of continues cell culture during 40 hours of compound treatment was used to screen Tox21 10K library compounds in HepG2 cells. The RealTime-Glo MT Cell Viability Assay is a nonlytic, homogeneous, bioluminescent method to measure cell viability in real time using a simple, plate-based method. The assay involves adding NanoLuc luciferase and a cell-permeant prosubstrate to cells in culture. Viable cells reduce the proprietary prosubstrate to generate a substrate for NanoLuc luciferase. This substrate diffuses from cells into the surrounding culture medium, where it is rapidly used by the NanoLuc Enzyme to produce a luminescent signal. The signal correlates with the number of viable cells, making the assay well suited for cytotoxicity studies.
# Tox21 Assay Protocol Summary: The mixture of HepG2 cell suspension and reagents were dispensed at 600cells/6 ul/well in 1536-well tissue culture treated black solid bottom plates using a Multidrop dispenser. After the assay plates were incubated at a 37 C/5% CO2 incubator for 5 hours, 23 nL of compounds dissolved in DMSO, positive and negative controls was transferred to the assay plate by a pintool work station. The plates were incubated at 37 C for 40 hours. The luminescence intensity were measured at 0h, 8h, 16h, 24h, 32h and 40h time points using ViewLux plate reader during compound treatment.
# Potency is read from the fitted curve at half-maximal effect.
row,Structure (SMILES),Potency
1,CCCCCCCCCCCOC(=O)c1ccccc1C(=O)OCCCCCCCCCCC,inactive
2,O=P(O)(O)CCCl,inactive
3,C=C(C)[C@H]1Cc2c(ccc3c2O[C@@H]2COc4cc(OC)c(OC)cc4[C@@H]2C3=O)O1,44.2 µM (active) and 27.5 µM (active)
4,c1ccc(NNc2ccccc2)cc1,inactive
5,COc1ccc(C(CN(C)C)C2(O)CCCCC2)cc1 (stereo not given),inactive
6,Oc1cc(Cl)ccc1Cl,inactive
7,Brc1ccc(Oc2cc(Br)c(Br)cc2Br)c(Br)c1,inactive
8,Nc1ccc(-c2ccccc2)cc1,inactive
9,N#CCCCl,inactive
10,CCC(C)(c1ccc(O)cc1)c1ccc(O)cc1,inactive
11,CCOc1cc(Oc2ccc(C(F)(F)F)cc2Cl)ccc1[N+](=O)[O-],inactive
12,O=C(NC(=O)c1c(F)cccc1F)Nc1ccc(Cl)cc1,inactive
13,CCC(CC)Nc1c([N+](=O)[O-])cc(C)c(C)c1[N+](=O)[O-],inactive
14,COP(=S)(OC)Oc1ccc([N+](=O)[O-])cc1,inactive
15,CC(C)c1ccc(CO)cc1,inactive
16,O=C1C=CC(=O)C=C1,inactive
17,CCN(N=O)C(N)=O,inactive
18,CC(C)=CC1C(C(=O)OCc2coc(Cc3ccccc3)c2)C1(C)C (stereo not given),inactive
19,CC(C)(OOC(C)(C)c1ccccc1)c1ccccc1,inactive
20,c1nc[nH]n1,inactive

row,Structure (SMILES),Potency
1,Oc1cc(Cl)ccc1Oc1ccc(Cl)cc1Cl,25.1 µM (active)
2,CCOP(=S)(OCC)O/N=C(\C#N)c1ccccc1,inactive
3,CC(C)N(C(=O)SCC(Cl)=C(Cl)Cl)C(C)C,inactive
4,N[C@@H](Cc1ccc(N(CCCl)CCCl)cc1)C(=O)O,inactive
5,NNC(=S)NN,inactive
6,CC(C)C(=O)OCC(C)(C)C(OC(=O)C(C)C)C(C)C (stereo not given),inactive
7,CCN(CC)C(=O)/C(Cl)=C(\C)OP(=O)(OC)OC,inactive
8,NNC(N)=S,inactive
9,O=C(CCl)c1ccccc1,inactive
10,Cc1ccc2c(c1N)C(=O)c1ccccc1C2=O,inactive
11,CCC(=O)O[C@H]1CC[C@H]2[C@@H]3CCC4=CC(=O)CC[C@]4(C)[C@H]3CC[C@]12C,inactive
12,CC1(C)C(C=C(Cl)Cl)C1C(=O)OC(C#N)c1cccc(Oc2ccccc2)c1 (stereo not given),inactive
13,CCN(CC)C(=O)SCc1ccc(Cl)cc1,inactive
14,CCN(CC)N=O,inactive
15,ClC1C(Cl)C(Cl)C(Cl)C(Cl)C1Cl (stereo not given),inactive
16,Cc1ccc(OP(=O)(Oc2ccc(C)cc2)Oc2ccc(C)cc2)cc1,inactive
17,Oc1c(Cl)c(Cl)c(Cl)c(Cl)c1Cl,inactive
18,C=CCN(CC=C)C(=O)C(Cl)Cl,inactive
19,CCC(C)c1cc([N+](=O)[O-])cc([N+](=O)[O-])c1O (stereo not given),inactive
20,Nc1ccc(-c2ccc(N)c(N)c2)cc1N,inactive
